The panel holds about 83,000 compounds, 20% with a hit somewhere; the sample as a whole holds those more often.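 Testing used 96-well plates and a 48-hour single-concentration exposure. Example: -40 means 40% of the starting cells died.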 A number with no mark means an inactive call. Calls of active or inactive are those of the source. Rule for the calls: active = growth percent below 10; inactive = the rest.
Assays:
Assay in all cases: NCI-60 one-dose screen, 48 h (100 = growth as untreated, 0 = no growth, -100 = all killed)
Settings in all cases: 10 µM unless noted
HT29 colon = test system: HT29 colon
SNB-75 CNS = test system: SNB-75 CNS
SNB-19 CNS = test system: SNB-19 CNS
U251 CNS = test system: U251 CNS
SK-MEL-5 melanoma = test system: SK-MEL-5 melanoma
UACC-62 melanoma = test system: UACC-62 melanoma
LOX IMVI melanoma = test system: LOX IMVI melanoma
SK-MEL-28 melanoma = test system: SK-MEL-28 melanoma
SK-MEL-2 melanoma = test system: SK-MEL-2 melanoma
EKVX NSCLC = test system: EKVX NSCLC
SN12C renal = test system: SN12C renal
UO-31 renal = test system: UO-31 renal
TK-10 renal = test system: TK-10 renal
ACHN renal = test system: ACHN renal
CAKI-1 renal = test system: CAKI-1 renal
A498 renal = test system: A498 renal
CCRF-CEM leukemia = test system: CCRF-CEM leukemia
MOLT-4 leukemia = test system: MOLT-4 leukemia
SR leukemia = test system: SR leukemia

Compound | growth (HT29 colon) | growth (SNB-75 CNS) | growth (SNB-19 CNS) | growth (U251 CNS) | growth (SK-MEL-5 melanoma) | growth (UACC-62 melanoma) | growth (LOX IMVI melanoma) | growth (SK-MEL-28 melanoma) | growth (SK-MEL-2 melanoma) | growth (EKVX NSCLC) | growth (SN12C renal) | growth (UO-31 renal) | growth (TK-10 renal) | growth (ACHN renal) | growth (CAKI-1 renal) | growth (A498 renal) | growth (CCRF-CEM leukemia) | growth (MOLT-4 leukemia) | growth (SR leukemia)
COc1cc2c(cc1OCCCCCn1c(-c3ccc(OCc4ccccc4)cc3)nc3cc(N4CCOCC4)ccc31)N=C[C@@H]1CCCN1C2=O | -13.7% (active) | 12.1% | 34.7% | -24.4% (active) | -66.7% (active) | -76.5% (active) | -29.7% (active) | -19% (active) | -40% (active) | 52.5% | 23.2% | 0.0572% (active) | -13.3% (active) | -54.5% (active) | 18.5% | -74.7% (active) | 8.03% (active) | 23.7% | 137%
O=C(Nc1ccc(Oc2ccc(NC(=O)Nc3ccc([N+](=O)[O-])cc3)cc2)cc1)Nc1ccc([N+](=O)[O-])cc1 | 8.5% (active) | 42.6% | 29.7% | 17.6% | -76.1% (active) | 15.6% | 12.4% | 24.8% | -27.5% (active) | 17.1% | 12.1% | -4.36% (active) | 15.1% | 10.2% | 13.9% | 13% | -32% (active) | -26.4% (active) | -3.7% (active)
O=C(c1nn(-c2ccc(Cl)cc2)cc1O)n1nc(C(F)(F)F)cc1-c1ccccc1 | 37.8% | 55.4% | 51.2% | 46.8% | 59% | 44.2% | 32.8% | 53% | 67.9% | 31.5% | 45.9% | 37% | 69.3% | 38.8% | -20.6% (active) | 76% | 0.973% (active) | 13.1% | -30.4% (active)
CN(C)CCCN1c2nc3ccccc3cc2Sc2cc3ccccc3nc21 | -88.6% (active) | 9.61% (active) | -56.1% (active) | -84% (active) | -75.9% (active) | -91.3% (active) | -100% (active) | -92.9% (active) | 13% | -50.9% (active) | -22.4% (active) | -22.7% (active) | -78.2% (active) | -100% (active) | -17.2% (active) | -5.96% (active) | – | -57.9% (active) | -38.2% (active)
CN(C)c1ccc(/C=C(\C#N)c2nc3ccccc3c(=O)[nH]2)cc1 | 87.6% | 113% | 94.7% | 77.4% | 89.3% | 94.8% | 83.8% | 110% | 36.5% | 92% | 90.8% | 35.7% | 101% | 96.1% | 98% | 90.7% | 107% | 118% | 154%
COc1ccc(OC)c(NC(=O)c2cc3oc4ccccc4c3cc2O)c1 | 100% | 84% | 92.7% | 120% | 91.1% | 79.7% | 109% | 101% | 96.1% | 75.9% | 95% | 79.8% | 135% | 98.7% | 74.7% | 121% | 99.4% | 117% | 127%
CSC1=Nc2c(c(C)c(-c3ccccc3)n2CCCN2CCCCC2)C2=NC(=O)C[C@H](C)N12 | 21.4% | 50.3% | 20.2% | 11.8% | 9.86% (active) | 53.7% | 42.3% | 43.2% | 62.8% | 41.9% | 45.5% | 56.6% | 48.7% | 66.8% | 66.9% | 80.8% | 20.7% | 67.6% | 2.43% (active)
O=C1CC(C(F)(F)F)=NN1C(=O)c1nn(-c2ccc(Cl)cc2)cc1O | 110% | 74.6% | 87.7% | 64.9% | 88.4% | 96.4% | 62.6% | 115% | 96.9% | 79.5% | 80.3% | 67.3% | 122% | 79.3% | 52.8% | 77.8% | 53.1% | 80.4% | -0.46% (active)
O=C(Nc1ncc([N+](=O)[O-])s1)c1cccc([N+](=O)[O-])c1 | 51.4% | 30.3% | 32.8% | 52% | -14.2% (active) | 9.35% (active) | 52.1% | 56.8% | 16.9% | 37.9% | 51.1% | 63.4% | 23.4% | 59% | 40.4% | 5.48% (active) | 33% | 27.8% | 39.3%
CCOC(=O)/C=C(/C)Sc1cc(O)c2ccccc2c1O | 79.7% | -83% (active) | -14.7% (active) | 20% | -99.1% (active) | 36.3% | -36.1% (active) | -53.9% (active) | 27.8% | 44.8% | -68.3% (active) | -5.64% (active) | 105% | 25.2% | 46.1% | 124% | 38.4% | 33% | 17.1%
COc1ccc(-c2cc(C(=O)Nc3nc4cc(C)c(C)cc4s3)nc3cc(-c4ccccc4)nn23)cc1OC | 93.1% | 87.9% | 108% | 111% | 110% | 107% | 95.1% | 94.4% | 113% | 107% | 107% | 103% | 125% | 106% | 91.3% | 129% | 84.2% | 98.7% | 62.8%
CCCCC1Nc2nc(SC)n(C)c(=O)c2CN(Cc2ccccc2)C1=O (centres undefined) | 105% | 86% | 93.7% | 92.2% | 96.4% | 85.9% | 88.6% | 122% | 90% | 82.8% | 93.4% | 72.2% | 78.3% | 90.2% | 69.3% | 117% | 87% | 120% | 285%
O=C(C=C=Nc1ccccc1)C(=O)N=C=Cc1ccccc1 | 52.1% | 75.8% | 92.3% | 83.7% | 74.3% | 67% | -47.5% (active) | 68.2% | 49.2% | 72.6% | 77.7% | -51.3% (active) | -20.3% (active) | -58.3% (active) | 17.7% | 102% | -35.5% (active) | -16.3% (active) | 3.67% (active)
COc1cccc(-c2nnc(N)o2)c1 | 100% | 106% | 102% | 97.8% | 99.3% | 99.5% | 94.7% | 104% | 107% | 100% | 97.2% | 97.1% | 121% | 103% | 98.4% | 97.8% | 103% | 110% | 124%
COc1ccc(C2=NN(C(C)=O)C(c3cc(OC)c(OC)c(OC)c3)C2)cc1 (centres undefined) | 103% | 96.6% | 90.7% | 105% | 92.6% | 101% | 90.6% | 129% | 99% | 95.2% | 109% | 80% | 152% | 104% | 100% | 96.5% | 75.5% | 118% | -9.78% (active)

From PubChem BioAssay (NCI)
